The sample as a whole holds a higher share of hits than the screen did.
Chlamy TAG: algal TAG accumulation induction; AID 1159537; calls only at 10 µM (by protocol); Chlamydomonas reinhardtii TAG, Nile Red fluorescence, 72 h; hit rate 0.84% among 44,000; call rule not given here;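 further: hits raise Nile Red signal meaning more stored TAG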
Calls only; n = inactive; + = active, no number.

SMILES | Chlamy TAG
COc1ccc(OCCCCN2CCCCC2)cc1 | n
O=C(Nc1scc(-c2cccs2)c1C(=O)O)c1cccs1 | n
CCN1C(=O)CC(N2CCN(c3ccc(Cl)cc3)CC2)C1=O (stereo unspecified) | n
Brc1ccc2ncnc(N3CCN(Cc4ccccc4)CC3)c2c1 | +
Cc1cc(-n2nc(C)cc2C)nc(N)n1 | n
CCOc1c(Cl)cc(C(=O)Nc2cccc([N+](=O)[O-])c2)cc1Cl | +
CCN(CC)CC#CC(O)c1ccccc1 (stereo unspecified) | n
CCN1CCN(CC2CCCCC2)CC1 | n
CCN1C(=O)c2ccc(C(=O)Nc3cc(C(=O)O)ccc3C)cc2C1=O | n
CC1=C(C(=O)Nc2ccc(F)cc2F)C(c2ccccc2)C2=C(CCCC2=O)N1 (stereo unspecified) | n
Cc1cc(C)c(OCCCCN2CCNCC2)c(C)c1 | +
C=CCc1cccc(C)c1OCCCN1CCN(C)CC1 | +
CC(=O)c1ccc(NC(=O)/C(=C\c2cccc([N+](=O)[O-])c2)NC(=O)c2ccco2)cc1 | n
CCN(CC)CC#Cc1ccc(C#CCN(CC)CC)cc1 | +
Cn1ccnc1SCC(=O)Nc1ccc([N+](=O)[O-])cc1 | n
Cc1ccc(-c2csc(/C(C#N)=C/Nc3ccc([N+](=O)[O-])cc3)n2)cc1 | n
C/C=C(\C)CN1CCN(c2ccc(C)cc2)CC1 | +
CCOc1ccc(OCCOCCN2CCN(C)CC2)cc1 | n
C=CCc1cccc(OC)c1OCCCN1CCN(C)CC1 | n
COc1ccccc1N1CCN(C2CCN(C3CCC(c4ccccc4)CC3)CC2)CC1 (stereo unspecified) | n
CCOc1cccc(N2C(=O)CC(N3CCOCC3)C2=O)c1 (stereo unspecified) | n
COCc1nnc(NC(=O)c2c(-c3ccccc3)noc2C)s1 | n
N#C/C(=C\c1ccc([N+](=O)[O-])cc1)c1nc(-c2ccc(F)cc2)cs1 | n
Cc1ccc(C(=O)Nc2ccc3oc(-c4ccncc4)nc3c2)cc1C | +
CCOc1ccc(C(=O)Nc2cccc([N+](=O)[O-])c2)cc1Cl | n
SMILES | Chlamy TAG
COc1ccc(CN2CCN(CC3CC4C=CC3C4)CC2)cc1OC (stereo unspecified) | +
CCc1nnc(NC(=O)c2cc(I)ccc2Cl)s1 | n
COc1cccc(OCCNCc2ccco2)c1 | n
CCOc1ccc(Nc2cc(C)nc(N3CCOCC3)n2)cc1 | n
O=C1c2ccccc2C(=O)C2C3c4ccccc4C(c4ccccc43)C12 (stereo unspecified) | n
Cc1sc(NC(=O)c2cccs2)c(C(=O)O)c1C | +
O=[N+]([O-])CC1CCS(=O)(=O)C1 (stereo unspecified) | n
COc1ccc(NC(=O)c2ccc(C(=O)c3ccccc3)cc2)cc1 | n
O=C(Nc1cccc([N+](=O)[O-])c1)c1ccc(Cl)c(S(=O)(=O)N2CCOCC2)c1 | n
CC(CC#CCN1CCCC1)OCCC#N (stereo unspecified) | n
C1=CC2CC1CC2CN1CCN(Cc2ccccc2)CC1 (stereo unspecified) | +
CC1(C(=O)O)CCC(c2nc3ccccc3s2)C1(C)C (stereo unspecified) | n
O=C(c1ccccc1)N1CCN(C2C3CC4CC(C3)CC2C4)CC1 (stereo unspecified) | n
Brc1ccc2ncnc(N3CCOCC3)c2c1 | n
COc1ccc(C(=O)Nc2ccc(I)cc2C)cc1Cl | n
CCOc1cc(C(=O)Nc2ccc([N+](=O)[O-])cc2Cl)cc(OCC)c1OCC | n
COc1ccc(S(=O)(=O)N(CC(=O)NC(C)c2ccccc2)Cc2ccccc2)cc1 (stereo unspecified) | n
N#Cc1c2n(c3c(=O)[nH]cnc13)CCCCC2 | n
COc1ccc(CN2CCN(Cc3ccccn3)CC2)c(OC)c1OC | n
C=CCc1cc(C)ccc1OCCCCN1CCN(C)CC1 | n
COc1ccc(N2CCN(Cc3cccs3)CC2)cc1 | n
CC(C)(C)NCCOc1ccc(Br)cc1Cl | n
c1ccc(CN2CCC(N3CCN(C4CCCC4)CC3)CC2)cc1 | n
OCCN1CCN(C2CCN(CC3CC4C=CC3C4)CC2)CC1 (stereo unspecified) | n
CCN(CC)CC#CC(C)(O)C(C)C (stereo unspecified) | n
SMILES | Chlamy TAG
CC1(C)Oc2ccc(NC(=O)Cc3ccc(F)cc3)cc2O1 | n
C=CCc1cccc(C)c1OCCCN1CCCC1 | n
CCOc1cccc(OCCN2CCCC2)c1 | n
COc1cccc(C(=O)Nc2ccc3oc(-c4ccc(F)cc4)nc3c2)c1 | n
c1coc(CN2CCN(Cc3ccncc3)CC2)c1 | n
COc1ccc(-c2nnc(-c3ccc(Br)cc3)o2)cc1 | n
CCN1CCC(N2CCN(c3ccccc3)CC2)CC1 | n
COc1ccc(C(=O)c2ccc(N3CCN(C)CC3)c([N+](=O)[O-])c2)cc1 | +
CC(=O)c1cccc(NC(=O)C2CC2(c2ccccc2)c2ccccc2)c1 (stereo unspecified) | n
O=C(Nc1cccc([N+](=O)[O-])c1)C(Cc1ccccc1)N1C(=O)C2C3CCC(C3)C2C1=O (stereo unspecified) | n
O=C(/C=C/c1cn(-c2ccccc2)nc1-c1cccnc1)c1cccs1 | n
Cc1ccc(-c2csc(Nc3ccc(Oc4ccccc4)cc3)n2)cc1 | n
Cc1cccc(C(=O)NCc2cccnc2)c1 | n
CCN1CCN(C(=O)c2ccc(Cl)cc2[N+](=O)[O-])CC1 | n
O=C(Nc1c(F)c(F)c(F)c(F)c1F)c1cccs1 | n
Cc1ccc(CNC(=O)C(=O)NCc2ccccc2Cl)cc1 | n
Cc1ccc2nc(NC(=O)C3CC3)sc2c1 | +
COc1ccc(OC)c(-c2nc(NC(=O)c3ccc([N+](=O)[O-])cc3)sc2C)c1 | n
Cc1ccc(S(=O)(=O)N2CCN(c3ccc([N+](=O)[O-])cc3)CC2C)cc1 (stereo unspecified) | n
COc1ccc(-n2nc3nc[nH]c(=O)c3n2)cc1 | n
CCCCNc1cc(C)nc(N2CCOCC2)n1 | +
Cc1cc(OCCCCN2CCN(C)CC2)cc(C(C)C)c1 | +
N#CC1=C(N)SC(N)=C(C#N)C1c1ccccc1Cl | n
c1ccc(C2CCC(N3CCN(Cc4ccncc4)CC3)CC2)cc1 (stereo unspecified) | +
Cc1ccc(N2CCN(C3C4CC5CC(C4)CC3C5)CC2)cc1 (stereo unspecified) | n
SMILES | Chlamy TAG
CC(=O)Nc1ccccc1NC(=O)Cc1ccccc1 | n
Cn1cccc1CN1CCN(Cc2ccco2)CC1 | n
O=C(Nc1ccc2oc(-c3ccncc3)nc2c1)c1ccccc1 | n
COc1ccc(Cl)cc1C(=O)Nc1ccc(C(C)=O)cc1 | n
CCOc1ccc(OCCOCCN2CCCC2)cc1 | n
CCCCC(=O)Nc1ccc(OC)c(OC)c1 | n
COc1ccc(C(=O)N2CCN(C3CCC(c4ccccc4)CC3)CC2)cc1OC (stereo unspecified) | n
Cc1cc(NC(=O)c2ccccc2I)no1 | n
COc1ccc(C(=O)c2ccc(N3CCOCC3)c([N+](=O)[O-])c2)cc1 | n
Cc1cc(N2CCCCC2)nc(N)n1 | n
CS(=O)(=O)N(Cc1ccc(C(=O)Nc2ccc(F)cc2)cc1)c1ccccc1 | n
CCC1CCCCN1C(=O)c1ccc(Cl)cc1[N+](=O)[O-] (stereo unspecified) | +
O=C(Nc1cccc(Cl)c1)c1ccc(N2CCOCC2)c([N+](=O)[O-])c1 | n
O=C(c1ccncc1)N1CCNCC1 | n
Cc1ccccc1OCC(=O)N1CCN(c2ccccc2F)CC1 | n
NC(=O)c1cc(NC(=O)c2ccccc2Cl)c(Cl)cc1Cl | n
COc1ccc(N2CCN(Cc3ccsc3)CC2)cc1 | +

Compound activity from PubChem.
